DT40 TDP1 no CPT = qHTS for Inhibitors of human tyrosyl-DNA phosphodiesterase 1 (TDP1): qHTS in cells in absence of CPT; DT40 Tdp1-/- hTDP1 cells, no CPT, ATP luminescence, 48 h; Potency, µM (series often up to 46.2 µM), inactives show top-dose activity change, negative = growth inhibition, actives largely listed as inhibitors; hit rate 15% among 420,000; AID 686978, 2013; further: potency means the concentration at half of the fitted maximal effect; nearly all actives have a fitted effect of over 55% in size
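Readout: luminescence from CellTiter-Glo after 30 min in the dark at RT. Cells: DT40 Tdp1-/- with stable hTDP1, 400/well. Exposure: compounds alone, ≥48 hr, 37 °C.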
HT1080 IDH1KD tx = kills HT-1080 cells with IDH1 knockdown; HT-1080 IDH1 knockdown viability, ATP luminescence, 48 h; Potency, µM (series often up to 46.1 µM), for the others: top-dose activity, negative = toxicity, actives largely listed as cytotoxic; hit rate 2% among 360,000; AID 686971;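 further: potency means the concentration at half of the fitted maximal effect; 0% = DMSO wells and -100% = cell-free medium wells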
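Using the IDH1-knockdown HT-1080 line run in the same batch and compound series as the NT line, viability after 48 h at 37 °C was determined by CellTiter-Glo luminescence and expressed as % activity.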
IL1B secr inh = inhibitors of inflammasome signaling (IL-1 beta secretion) | hit rate 4.7% among 360,000 | AID 743279 | activity change, % at 57.5 µM | THP-1 LPS/ATP IL-1B secretion, AlphaLISA, 16 h; hits give low values; in the data active means activity change below about -50%; inconclusive means mostly about -30% to -49%
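THP-1 cells pretreated 1 hr with compounds (up to 57.5 uM final), then stimulated with LPS (250 ng/mL final) plus ATP (1.25 mM final); secreted IL-1B measured by AlphaLISA after 16 hr, decreased signal indicating inhibition.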
HT1080NT lethal = kills 2HG-producing HT-1080-NT fibrosarcoma cells; AID 686970; HT-1080-NT fibrosarcoma viability, CellTiter-Glo ATP luminescence, 48 h; Potency, µM (highest dose often 46.1 µM), for inactives: top-dose activity, negative = less viability, actives largely listed as cytotoxic; hit rate 1.6% among 360,000;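 further: NT is the 2HG producing partner of a matched IDH1 knockdown line; potency means the concentration at half of the fitted maximal effect; 0% = DMSO-treated cells and -100% = media-only wells without cells; nearly all actives have a fitted effect of over 55% in size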
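HT-1080-NT; 750 cells/well; 5% FBS RPMI; 48 h compound, 37 degrees C; CellTiter-Glo luminescence; curve fitting and curve-class assignment.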
TDP1 cell CPT = DT40-hTDP1 cell growth loss with CPT; Potency, µM (doses to about 46.2 µM), for inactives: top-dose activity change, negative = growth inhibition, most hits filed as inhibitors; chicken DT40 Tdp1-/-;hTDP1 cells + 20 nM CPT, ATP luminescence, 48 h; hit rate 12% among 420,000; AID 686979; further: potency means the concentration at half of the fitted maximal effect; nearly all actives have a fitted effect of over 55% in size
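Chicken DT40 Tdp1-/- cells complemented with human TDP1, 400 cells/well, exposed to compounds plus 20 nM camptothecin for at least 48 h at 37 C; viability read as ATP content by CellTiter-Glo luminescence.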
* marks the source's active call; other numbers are inactive results; u = inconclusive; x = no result given; [ ] = remark or other dose. Most compounds without a hit are left out; they make up all but 19% or so of the library. Unless noted, the call rests on the fitted dose curve; in most records, active means well fitted curve in the direction sought with a large enough effect; inconclusive means small, poorly fitted or top-dose-only effect, or another doubt; inactive means no such curve, though single readings can be large; an effect the other way counts as inactive or inconclusive. Unless noted, on the % scale 0 is the no-effect control and ±100 the full control effect.

SMILES | DT40 TDP1 no CPT | HT1080 IDH1KD tx | IL1B secr inh | HT1080NT lethal | TDP1 cell CPT
CCOc1ccc(NC(=O)CN(C)C(=O)CN2C(=O)c3ccc([N+](=O)[O-])cc3C2=O)cc1OCC | 7% | 2% | 9 | 4% | -25%
Cc1ccc(-c2noc(CCC(=O)NCCCN3CCN(c4cccc(Cl)c4)CC3)n2)cc1 | 8.2µM* | u | -67* | u | 12µM*
COc1ccc(NC(=O)N2C3CCCC2CC(NC(=O)c2ccccc2)C3)cc1 (stereo unspecified) | -1% | 1% | -11 | -1% | 0%
COc1ccc(-n2nc(C(=O)NCC(=O)N3CCN(c4ccccc4F)CC3)c3ccccc3c2=O)cc1OC | 13µM* | -5% | u | 1% | u
Cc1ccc(C#CC(C)(O)C(C)(C)C)cn1 (stereo unspecified) | 2% | 18% | -11 | 12% | -7%
O=C(Cc1ccc(Br)cc1)Nc1cccc(S(=O)(=O)N2CCCCC2)c1 | 15µM* | u | -6 | -29% | u
CCC(C)NC(=O)Cn1c(-c2ccccc2)cc(C(C)=O)c1C (stereo unspecified) | -25% | 1% | 11 | 1% | -3%
COCC(C)n1c(C)cc(C(=O)CSc2nc3ccccc3c(=O)[nH]2)c1C (stereo unspecified) | 21µM* | u | 21 | u | u
CC(C)CCn1c(=O)c2sccc2n2c(CCCC(=O)NCc3ccc(F)cc3)nnc12 | u | x | x | x | 18µM*
CCN(CC)S(=O)(=O)c1ccc2c(c1)nc(CN(C)C(=O)c1cccc(Cl)c1)n2C | -27% | x | x | x | u
Brc1ccc([C@H]2C=C[C@H]3CCCN4CC[C@H]2[C@@H]3[C@]42CO2)cc1 | 12µM* | -23% | u | -12% | 18µM*
C#CCN(C[C@@H]1[C@@H](OC(=O)NCc2ccco2)[C@@H](OC(=O)NCc2ccco2)Cn2c(=O)ccc(=O)n21)S(=O)(=O)c1ccc(C)cc1 | 4.6µM* | u | -109* | 15µM* | 4.6µM*
CCN(CC)CCN(C(=O)CCS(=O)(=O)c1ccccc1)c1nc2cc3c(cc2s1)OCO3 | 12µM* | u | u | -23% | 8.2µM*
O=C(CSc1ncnc2nc[nH]c12)c1ccc(Cl)cc1 | u | -69% | 6 | 1% | u
CCOC(=O)N1CCN(c2nc(CN3CCCCC3CCO)nc3c(C)cccc23)CC1 (stereo unspecified) | -16% | x | x | x | 6%
COc1ccc(N2CCN(CCNS(=O)(=O)c3ccc(C)cc3)CC2)cc1 | u | -2% | 6 | -4% | u
CC1=C(C(=O)NCc2cccc(F)c2)C2(CCCCC2)OC1=O | -14% | x | x | x | -25%
Cc1ccc(S(=O)(=O)N2CCC(C(=O)OCC(=O)N3C(C)CCCC3C)CC2)cc1C (stereo unspecified) | -13% | 8% | 16 | 11% | -26%
CCC(=O)NC(c1ccco1)c1cc(Cl)c2cccnc2c1O (stereo unspecified) | 3.7µM* | 3.7µM* | 157 | u | u
CC(=O)c1cc2c(cc1NC(=O)CSc1ccc(S(=O)(=O)N(C)C)cn1)OCO2 | u | -2% | 4 | -2% | -30%
CCc1ccc(-n2c(=O)c3cccnc3n2CC(=O)N(CC)c2cccc(C)c2)cc1 | 13µM* | x | x | x | 23µM*
Cc1cc(=O)[nH]c2c1c(C)nn2C1CCOC(C)(C)C1 (stereo unspecified) | -9% | 16% | -21 | 1% | 1%
CC1(C)CC(=O)c2sc(NC(=O)CCS(=O)(=O)c3ccccc3)nc2C1 | 5.8µM* | -29% | -82* | -21% | 3.3µM*
CCN(c1ccccc1)S(=O)(=O)c1ccc(C(=O)Nc2nnc(CSC)o2)cc1 | 9.2µM* | u | 69 | -17% | u
COc1ccc(-n2nc(C(=O)NCC(=O)N3CCN(C)CC3)c3ccccc3c2=O)cc1 | -10% | -6% | -14 | -3% | 5%
SMILES | DT40 TDP1 no CPT | HT1080 IDH1KD tx | IL1B secr inh | HT1080NT lethal | TDP1 cell CPT
O=C(CCC1CCCC1)Nc1ccc(C(=O)NCc2cccnc2)cc1 | u | 6.5µM* | -11 | 5.2µM* | 15µM*
Cc1cc(C)c2cc(C#N)c(N3CCCC3)nc2c1 | u | -1% | -9 | 1% | -14%
COc1ccc(NC(=O)CCN(c2ccc(OC)cc2)S(=O)(=O)c2ccc(C)c(C)c2)cc1 | u | -3% | -17 | -6% | u
C[C@@H](NC(=O)c1ncn2c1c(=O)[nH]c1ccc(Br)cc12)c1ccccc1 | 21µM* | 17% | -18 | 12% | u
CC(C)C(=O)Nc1c(-c2cccc(Cl)c2)c(=O)c2ccccc2n1C | 23µM* | -1% | 8 | 0% | 18µM*
Cc1cc(F)ccc1NCc1ccccc1-c1nnc(-c2ccccc2Cl)o1 | 21µM* | x | x | x | u
Cc1cc(C)cc(OCC(=O)N(C)CC(=O)Nc2ccc(Cl)c(C(F)(F)F)c2)c1 | u | -24% | -78* | -2% | u
O=C(CN1CCN(CC(=O)Nc2cccc(F)c2)CC1)Nc1ccc(-c2ccccc2)cc1 | -18% | -9% | -10 | -10% | -29%
N#CC1=C2CCCCC2(O)NC1=O (stereo unspecified) | 4% | 4% | 5 | 9% | -4%
O=C(CSc1nc2c(oc3ccccc32)c(=O)n1CC1CCCO1)NCc1ccc(F)cc1 (stereo unspecified) | u | 2% | 16 | 1% | -20%
O=C(c1cc2ccccc2o1)N1CCN=C1SCc1cccnc1 | -26% | 23% | -58* | 30% | -23%
CCOC(=O)COc1ccc2cc(C(=O)OCC)c(=O)oc2c1 | -14% | 5% | -80* | 10% | -16%
COCC(C)NC(=O)c1cc(OC)cc(OC)c1 (stereo unspecified) | -29% | 9% | -15 | 0% | -13%
COc1ccccc1Oc1cn[nH]c1-c1ccc(O)cc1O | 21µM* | -9% | 17 | -12% | -25%
COc1ccccc1NC(=S)N(CCN1CCOCC1)Cc1ccccc1F | u | -4% | -10 | 1% | -1%

Screens as filed in PubChem.
